Measured values from ChEMBL document CHEMBL3988442, “University of Dundee, Small-Polar-MMV Screening Library” (2021).
The campaign covered roughly 48,000 compounds. About 13,000 (27%) showed an effect of 50% or more. The list shows a part of the results.

What follows are molecules tested on Wolbachia pipientis (assay: Anti-Wolbachia Cell-Based Screen). Settings: 5 µM.
Assay type: functional
Design: scale not given: in the data most compounds retested in dose-response had high values

Row | SMILES | Percent Effect
1 | CCOc1ccc(Cl)c(C(=O)N(C)C)n1 | -5.446%
2 | CS(=O)(=O)CCC(=O)NC(c1ccc(F)cc1)C(F)(F)F (stereo not given) | -10.12%
3 | COC(=O)C1CCN(C(=O)c2ccc(N(C)S(C)(=O)=O)c(C)c2)CC1 | -6.417%
4 | OC1(CNCCSc2ccccn2)CCCNC1 (stereo not given) | -44.86%
5 | O=C(COCC1CC1)NCC(c1ccccc1)N1CCc2sccc2C1 (stereo not given) | 1.717%
6 | O=C(NCc1cccnc1-n1cccn1)C1CC(=O)N(CC2CC2)C1 (stereo not given) | -9.395%
7 | Cc1nnc(CN2CCN(C(C)c3nc(C4CC4)no3)CC2)o1 (stereo not given) | 96.71%
8 | CC(C)Cc1nc(OCC(=O)O)c(C#N)c2c1CCC2 | -8.981%
9 | CN1CCCC2(CC1)CCN(C(=O)CCc1ccccc1O)CC2 | -5.541%
10 | CCOc1ccnc(N2CCN(C(=O)c3cc(Cl)c[nH]3)CC2)n1 | -0.9133%
11 | Cc1c[nH]c(C2CN(Cc3ccccc3C(=O)O)CCO2)n1 (stereo not given) | 102.8%
12 | CCS(=O)(=O)N1CCC(c2nccn2Cc2ccncc2)CC1 | 17.72%
13 | CC1CCN(C(=O)CSCc2nc(C3CC3)no2)CC1 | 2%
14 | O=C(c1ccc(OCC2CC2)nc1)N1CCCC(n2cncn2)C1 (stereo not given) | -8.592%
15 | CCc1ccc(C(=O)Nc2ccc(CC3CC(=O)NC3=O)cc2)s1 (stereo not given) | -2.558%
16 | Cc1ncc(C(=O)N2CCC(C(=O)NC3CCCC3)C2)c(C)n1 (stereo not given) | 133.9%
17 | CCc1ccsc1C(=O)N1CCS(=O)(=O)CC1 | -3.186%
18 | CCN(CC)CCNC(=O)CCc1c(C)nn(-c2ccc(Cl)cc2)c1C | 108.7%
19 | CSc1ncccc1C(=O)N(C)CCc1scnc1C | 0.9599%
20 | Cc1ccccc1C(O)CNC(=O)Cc1ccc(F)cc1 (stereo not given) | -16.74%
21 | CN1CCCC(C(=O)N2CCC(Oc3ccccn3)CC2)C1 (stereo not given) | -2.88%
22 | COCCOc1ccc(NC(=O)N(CCO)C2CC2)cn1 | -3.493%
23 | CC(C)COCC1CN(Cc2ccoc2)Cc2ncn(C)c21 (stereo not given) | 128.9%
24 | COCCn1ccnc1C1CCCN(C(=O)c2ccccc2C#N)C1 (stereo not given) | -8.592%
25 | CC(C)Cc1noc(CN(C)c2ncccn2)n1 | 119.3%

Row | SMILES | Percent Effect
26 | CN(Cc1ncnn1C)c1ccnc(Cc2ccccc2)n1 | -0.8819%
27 | O=C(Cc1cccs1)NCc1ccnc(OC2CCOCC2)c1 | -13.9%
28 | O=C(O)C(F)(F)F.O=C(O)c1c(-c2ccoc2)ncc2c1CCN(C1CCOC1)C2 (stereo not given) | -27.15%
29 | Cn1ncc2c(=O)[nH]c(CN(Cc3ccco3)C3CCCC3)nc21 | 8.263%
30 | O=C(CC1CCN(c2cccnn2)CC1)NCCO | 94.51%
31 | CN(C)C[C@H]1OC[C@@H]2CCN(S(=O)(=O)c3cccs3)C[C@@H]21.O=C(O)C(F)(F)F | -5.421%
32 | CN(Cc1cccnc1)[C@@H]1CN(C(=O)c2ccco2)[C@@H]2CCCO[C@H]12 | 99.41%
33 | CN1CCc2[nH]nc(C(=O)N3CCC4(CCCO4)CC3)c2C1 | 17.17%
34 | CCN(CC)C(=O)Cn1cc(C(=O)NCCc2scnc2C)nn1 | 5.922%
35 | COCCn1cc(C(=O)N2CCCC2c2cnn(C)c2)ccc1=O (stereo not given) | -26.74%
36 | COCC(=O)N1CCC(c2nc3ccc(-c4ccncc4)cn3n2)CC1.O=C(O)C(F)(F)F | 3.081%
37 | CCc1nnc(CN2CCC3(CCC(=O)N(C4CCCC4)C3)CC2)o1 | 8.44%
38 | Cc1ccc(NC(=O)CN[C@H](C(N)=O)C(C)C)cc1F | -36.68%
39 | O=C(NC1CCCCC1)c1cc(Br)cnc1N1CCCCC1 | 116.3%
40 | CCOC(CC)C(=O)NCc1cccc(N2CCCCC2=O)c1 (stereo not given) | -0.7778%
41 | CC(NC(=O)NC1CCN(CC2CCCC2)CC1)c1nccs1 (stereo not given) | -2.566%
42 | OC(CNc1nc(C2CCCC2)nc2c1CCNCC2)C(F)(F)F (stereo not given) | -10.56%
43 | COc1ccccc1NCC(=O)NCc1cc[nH]n1 | 15.35%
44 | CN(C)Cc1cn(CC2CCCN(c3nccc4occc34)C2)nn1 (stereo not given) | -7.203%
45 | CC(NCC1CCN(CCO)CC1)c1ccc(OC(F)(F)F)cc1 (stereo not given) | 5.514%
46 | Cc1nccn1-c1cccc(C2CCCN2S(=O)(=O)c2cn(C)cn2)n1 (stereo not given) | -2.327%
47 | CCCNC(=O)CC1OCCc2ccsc21 (stereo not given) | -18.02%
48 | CCN(Cc1ccncc1)C(=O)C1COc2c(cccc2OC)C1 (stereo not given) | -5.298%
49 | CC(C)c1ncc2c(n1)CN(Cc1nc(-c3cccnc3)no1)CC2 | 97.53%
50 | COCCO[C@H]1CCN(c2ccc(C)nn2)[C@H]1Cc1cnn(C)c1 | 102.2%

Row | SMILES | Percent Effect
51 | Cn1ccnc1C1c2nc[nH]c2CCN1Cc1cccnc1 (stereo not given) | 3.917%
52 | CC1CCN(S(=O)(=O)N2CCn3cccc3C2C)CC1 (stereo not given) | -8.051%
53 | O=C(c1ccoc1)N1CCC2(C1)CN(c1ncccn1)C2 | -1.221%
54 | CCN(CC)CCNC(=O)CCc1c(C)nn(-c2ccccc2Cl)c1C | 121.6%
55 | CCN(Cc1cccc(C(=O)Nc2cn(C)nn2)c1)[C@H]1COC[C@@H]1O | 20.02%
56 | Cc1noc(C)c1CCC(=O)NCCc1cccs1 | 18.14%
57 | CCOC(=O)N1CCN(C(=O)c2sc(-c3ccccc3F)nc2C)CC1 | 4.725%
58 | CCC(CC)(CNC(=O)OC(C)(C)C)NC(=O)C1CCOCC1 | 5.998%
59 | Cc1noc(C)c1C(=O)N1CCC2(CC1)CC(Oc1ccccc1)CO2 (stereo not given) | -6.513%
60 | O=C1NCC2(CCCN(C(=O)Nc3cccc(-c4cscn4)c3)CC2)O1 (stereo not given) | -23.17%
61 | COCCN(C)C[C@@H]1CN(C(=O)c2cccc(C(F)(F)F)c2)C[C@@H]1CO | -9.662%
62 | CCCc1nc(C)cc(NCc2ccc(S(N)(=O)=O)cc2)n1 | 98.3%
63 | Cc1csc([C@H]2C[C@@H]3CCN(C(=O)c4cnccn4)C[C@H]3O2)n1 | 7.08%
64 | COCC(=O)N1CCCN(Cc2cc(O)c3ccccc3n2)CC1 | -35.6%
65 | CCc1nn(C)c(Cl)c1CN1CCC2(C1)CN(C)C(=O)O2 (stereo not given) | 121.6%
66 | CCN(Cc1ccoc1)C(=O)NC1CCN(CC2CCCC2)CC1 | -1.692%
67 | CC(C)c1nn(C)c(Cl)c1CNC1CCOc2ccccc21.Cl (stereo not given) | -8.066%
68 | Cc1nnc([C@@]23CCO[C@@H]2CCN(Cc2ccc4c(c2)OCO4)C3)o1 | 107.4%
69 | CCC(=O)N1CCC[C@]2(C(=O)N(C)C)CN(c3ccccn3)C[C@@H]2C1.O=C(O)C(F)(F)F | 98.59%
70 | Cc1cc(C(C)(O)CNC(=O)c2ccc(Br)o2)c(C)o1 (stereo not given) | -12.89%
71 | CNC(=O)CN1CCO[C@H]2CN(CC3CCOCC3)C[C@H]21.O=C(O)C(F)(F)F.O=C(O)C(F)(F)F | -17.71%
72 | CC(C)C1SCC(=O)Nc2c1cnn2-c1ccc(F)cc1 (stereo not given) | 81.09%
73 | CCN(CC(C)O)C(=O)Nc1cnn(CCOC)c1 (stereo not given) | -12.18%
74 | c1ncc2c(n1)CN(c1ncnc3[nH]ccc13)CC2 | 97.2%
75 | CN(Cc1csc(-c2cccs2)n1)C(=O)CCn1ccc(=O)[nH]c1=O | -14.37%

Row | SMILES | Percent Effect
76 | CC(O)CN1CCN(C(=O)CCOc2ccccc2F)CC1 (stereo not given) | 109.3%
77 | COCC(=O)N1Cc2ccnn2CC(COCCN(C)C)C1.O=C(O)C(F)(F)F.O=C(O)C(F)(F)F (stereo not given) | -12.14%
78 | CCc1ccc(S(=O)(=O)N2CCCn3ncnc32)s1 | 83.72%
79 | Cc1nc(N(C)C)nc(-c2cccc(-c3ccn(CCCO)n3)c2)c1C | 91.5%
80 | Cc1ncnc2c1CCN(C(=O)c1cccn1C)CC2 | -19.88%
81 | CCN(C)C1COC2(CCN(C(=O)c3cccc(Cl)c3)CC2)C1.O=C(O)C(F)(F)F (stereo not given) | -32.01%
82 | CC(C)[C@H]1CN(c2ccncc2)C[C@@H]1NS(=O)(=O)N(C)C | 113.1%
83 | Cn1cc(CN2CCn3cnc(COCC4CC4)c3C2)cn1.O=C(O)C(F)(F)F | 8.69%
84 | CCSc1ccc(C(C)NC(=O)CNS(C)(=O)=O)cc1 (stereo not given) | 4.212%
85 | Cc1ncnc2c1CCN(c1ccccn1)CC2.O=C(O)C(F)(F)F | -1.048%
86 | C=C(C)CN(CC)C(=O)c1cc(Cl)ccc1NS(C)(=O)=O | -12.97%
87 | O=C(c1ccc2nccn2c1)N1CCCC1c1noc(C2CC2)n1 (stereo not given) | 1.976%
88 | Cc1c(Cl)c(C(=O)N2CC[C@H](N3CCOCC3)[C@H](CCCO)C2)nn1C | -7.195%
89 | COCC1CC2(CCN(C(=O)c3ccc(OC)c(Cl)c3)CC2)CO1 (stereo not given) | 1.634%
90 | O=C(NCC1(O)CCOC1)c1ccccc1Cl (stereo not given) | -4.323%
91 | Cc1nc(C)n(CC(=O)N2CCCC(c3nc(C)n4c(C)csc34)C2)n1 (stereo not given) | 71.32%
92 | COc1ccc(NC(=O)CSc2nc(C)c(C)c(C)c2C#N)cn1 | 14.78%
93 | COc1cc(C)ccc1OCc1nc(C(=O)N2CCCNC(=O)C2)co1 | 5.427%
94 | CCOc1cc2c(cc1C(=O)O)CCC2 | -16.22%
95 | Cc1cccc(=O)n1CCC(=O)N(C)Cc1cccc2ncccc12 | -4.376%
96 | CCCc1noc(CCC(=O)N2CCCCC2Cn2cc(C)cn2)n1 (stereo not given) | 117.6%
97 | CC(C)(C)C(=O)NCCC(=O)NS(=O)(=O)c1cccnc1 | 1.555%
98 | COCCN1CCO[C@@H]2CN(C(=O)Cc3ccccc3)CC[C@@H]2C1.O=C(O)C(F)(F)F | 12.5%
99 | Cc1nc2c(c(=O)n1C)CN(C(=O)C1CCCN(CC(N)=O)C1)C2 (stereo not given) | -6.994%
100 | Cc1cnccc1-c1cnn(CCNC(=O)C(C)(C)C)c1C1CC1.Cl | 128.5%
